Results filed as inconclusive are left out. Activity calls are given as the source filed them. Unless noted, the call rests on the fitted dose curve; in most records, active means well fitted curve in the direction sought with a large enough effect; inconclusive means small, poorly fitted or top-dose-only effect, or another doubt; inactive means no such curve, though single readings can be large; an effect the other way counts as inactive or inconclusive.
Assays:
[1] = system: Zika virus NS2B-NS3 protease (unlinked complex); test: Primary screen GU Rhodamine qHTS for Zika virus inhibitors: Unlinked NS2B-NS3 protease assay (AID 1347159); further: nearly all actives have a fitted effect of over 60% in size; further: potency means the concentration at half of the fitted maximal effect; on activity change, negative = inhibition: on the % scale 0 is the no-effect control and ±100 the full control effect
Summary of the method: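 Buffer 10 mM Tris-HCl pH 8.0, 0.01% Tween 20. Unlinked protease 25 nM; compound preincubation 15 min, RT, protected from light. Substrate Rhod110, 1.5 microM; ~15% conversion in 15 min.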

[2] = Primary qHTS for inhibitors of nuclear receptor binding SET domain protein 2 (NSD2) in an isogenic RCH-ACV NSD2 p.E1099K mutant (9B) (AID 1645876); further: nearly all actives have a fitted effect of over 70% in size; further: potency means the concentration at half of the fitted maximal effect
[3] = Primary qHTS for inhibitors of nuclear receptor binding SET domain protein 2 (NSD2) in an RCH-ACV wild type WT cells (2C) (AID 1645877); further: nearly all actives have a fitted effect of over 70% in size; further: potency means the concentration at half of the fitted maximal effect
[4] = Primary fluorescence-based thiol-reactive (MSTI) qHTS assay for identification of artifact compounds. (AID 1845221); further: nearly all actives have a fitted effect of over 65% in size; further: potency means the concentration at half of the fitted maximal effect;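 on activity change, negative = thiol reactive: thiol-reactive compounds lower the probe fluorescence signal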
Summary of the method: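 Thiol-reactive compounds detected by quenching of 4 uM MSTI fluorescence (525/598 nm) after 1 h room-temperature dark incubation in PBS pH 7.4, 2% DMSO. qHTS titration; percent inhibition Hill-fitted against Acetyl-MSTI/MSTI controls.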

[5] = Primary redox qHTS assay for identification of artifact compounds. (AID 1845223);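 further: 0% = DMSO and 100% = reference compound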
Summary of the method: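 Redox-cycling detection via DTT (250 uM final) oxidation coupled to Amplex Red (25 uM)/HRP (250 mU/mL) in HBSS. 15 min preincubation plus 30 min after DTT, room temperature. Ex/Em 525/598 nm; 4-parameter Hill fit against DMSO and 10 uM DA3003.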

SKOV3 = test: Primary qHTS to identify gynecologic anti-cancer compounds using libraries of approved drugs and bioactive compounds (AID 1345084); settings: Gynecologic cancer cell panel viability, ATPlite luminescence, 48 h; series mostly up to 57.5 µM; further: nearly all actives have a fitted effect of over 55% in size; further: potency means the concentration at half of the fitted maximal effect
Summary of the method: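 Five-point cytotoxicity, 48 h drug exposure at 37 C, 5% CO2, on cells seeded 16 h beforehand. ATP content read by ATPlite luminescence.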

HaCat [6] = test: Cytotoxic Profiling of Annotated Libraries Using Quantitative High-Throughput Screening (AID 1296008); settings: Five cell lines viability, CellTiter-Glo ATP luminescence, 48-72 h; max response: stronger effect = lower value; further: nearly all actives have a fitted effect of over 60% in size; further: potency means the concentration at half of the fitted maximal effect; on max response: on the % scale 0 is the no-effect control and ±100 the full control effect
Summary of the method: (§1)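 Cells exposed to compounds for 48 or 72 hr at 37 degrees Celsius. Viability read as ATP-coupled luminescence with CellTiter-Glo after 10 min at room temperature.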

NIH3T3 = test: qHTS assay to identify novel small-molecules to repurpose for Merkel cell carcinoma treatment (AID 1296009); settings: MCC and control cell lines, CellTiter-Glo viability, 72 h; at 44.8 µM (top of the series) unless noted; further: nearly all actives have a fitted effect of over 60% in size
Summary of the method: (§2)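 CellTiter-Glo luminescence after 72 hr compound exposure at 37 degree celsius gave cell viability. Libraries NPC and MIPE were run as 8- and 11-point dose responses; RLUs normalized to DMSO (negative) and no-cell (cytotoxicity) controls.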

[7] = biological target: Catechol O-methyltransferase (Homo sapiens) (UniProt P21964); test: Confirmatory Screen for Target Class Profiling of Small Molecule Inhibitors of Methyltransferases (AID 1745852; calls by dose curve; further: potency means the concentration at half of the fitted maximal effect); settings: MTase-Glo luminescence, SAH detection, recombinant enzyme; measured here: COMT max response; stronger effect = lower value
[8] = biological target: Guanidinoacetate N-methyltransferase (Homo sapiens) (UniProt Q14353); test: as above; settings: activity change, negative = inhibition: at 57.3 µM (top of the series) unless noted
[9] = biological target: Nicotinamide N-methyltransferase (Homo sapiens) (UniProt P40261); test: as above; settings: MTase-Glo luminescence, SAH detection, recombinant enzyme; measured here: NNMT max response; stronger effect = lower value
[10] = biological target: Phenylethanolamine N-methyltransferase (Homo sapiens) (UniProt P11086); test: as above; settings: MTase-Glo luminescence, SAH detection, recombinant enzyme; measured here: PNMT max response; stronger effect = lower value
CRL-7250 = normal cell line; test: qHTS assay to identify novel small-molecules to repurpose for Merkel cell carcinoma treatment (AID 1296009); settings: MCC and control cell lines, CellTiter-Glo viability, 72 h; series mostly up to 92 µM; further: nearly all actives have a fitted effect of over 60% in size
Summary of the method: as §2

[11] = biological target: Cytochrome P450 2D6 (Homo sapiens) (UniProt P10635); test: Cytochrome P450 family 2 subfamily D member 6 (CYP2D6) small molecule antagonists: luciferase biochemical (cell-free) qHTS assay (AID 1645840; active means well fitted curve in the direction sought with a large enough effect in the repeat runs; an effect the other way counts as inactive or inconclusive; further: nearly all actives have a fitted effect of over 55% in size; further: potency means the concentration at half of the fitted maximal effect; on activity change, negative = inhibition: on the % scale 0 is the no-effect control and ±100 the full control effect)
Summary of the method: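 P450-Glo CYP2D6 system: proluciferin substrate converted by enzyme to luciferin, read by luminescence proportional to activity. Enzyme-substrate mix with compound 10 min at room temperature, then NADPH regeneration 1 h before detection reagent.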

[12] = biological target: Cytochrome P450 2C9 (Homo sapiens) (UniProt P11712); test: Cytochrome P450 family 2 subfamily C member 9 (CYP2C9) small molecule antagonists: luciferase biochemical (cell-free) qHTS assay (AID 1645842; active means well fitted curve in the direction sought with a large enough effect in the repeat runs; an effect the other way counts as inactive or inconclusive; further: nearly all actives have a fitted effect of over 55% in size; further: potency means the concentration at half of the fitted maximal effect)
Summary of the method: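 P450-Glo CYP2C9 system: proluciferin substrate with enzyme in mix containing 0.4% BSA, 10 min at room temperature, then NADPH regeneration solution added and incubated 1 h at 37C. Detection reagent stopped reaction; luminescence read after 20 min as RLU.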

HEK293 = test: Cytotoxic Profiling of Annotated Libraries Using Quantitative High-Throughput Screening (AID 1296008); settings: Five cell lines viability, CellTiter-Glo ATP luminescence, 48-72 h; max response: stronger effect = lower value; further: nearly all actives have a fitted effect of over 60% in size; further: potency means the concentration at half of the fitted maximal effect; on max response: on the % scale 0 is the no-effect control and ±100 the full control effect
Summary of the method: as §1

KB-3-1 = test: as above; settings: Five cell lines viability, CellTiter-Glo ATP luminescence, 48-72 h; max response: stronger effect = lower value
Summary of the method: as §1

[13] = qHTS drug screen for cell cycle checkpoint inhibitors in PARPi-resistant BRCA-mutant ovarian cancer cell lines. (AID 1963452; calls by dose curve); settings: PEO1/OlaR viability, CellTiter-Glo luminescence, 96 h, stronger effect = lower value
Summary of the method: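 PEO1, PEO4 and PEO1/OlaR ovarian cancer cells, 600 per well, exposed 96 h at 37C to a dilution series. Viability read by CellTiter-Glo luminescence, normalized to DMSO and empty wells; activity summarized as Z-AUC.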

HACAT [14] = test: qHTS assay to identify novel small-molecules to repurpose for Merkel cell carcinoma treatment (AID 1296009); settings: MCC and control cell lines, CellTiter-Glo viability, 72 h; at 44.8 µM (top of the series) unless noted; further: nearly all actives have a fitted effect of over 60% in size
Summary of the method: as §2

Cytochrome P450 2D6 (Homo sapiens), sequence (P10635 whole entry, looked up): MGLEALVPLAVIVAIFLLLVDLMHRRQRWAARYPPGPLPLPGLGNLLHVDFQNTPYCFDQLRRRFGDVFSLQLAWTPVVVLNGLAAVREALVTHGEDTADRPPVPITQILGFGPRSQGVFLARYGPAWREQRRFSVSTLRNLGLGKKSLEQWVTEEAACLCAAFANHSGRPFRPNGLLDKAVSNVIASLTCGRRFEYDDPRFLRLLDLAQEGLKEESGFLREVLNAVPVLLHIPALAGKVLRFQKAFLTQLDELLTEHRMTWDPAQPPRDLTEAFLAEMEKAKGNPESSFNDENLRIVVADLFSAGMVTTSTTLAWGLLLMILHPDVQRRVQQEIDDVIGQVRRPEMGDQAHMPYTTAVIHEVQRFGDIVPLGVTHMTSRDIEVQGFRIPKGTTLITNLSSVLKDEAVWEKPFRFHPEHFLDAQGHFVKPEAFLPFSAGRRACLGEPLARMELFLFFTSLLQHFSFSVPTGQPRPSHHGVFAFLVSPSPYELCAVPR
Cytochrome P450 2C9 (Homo sapiens), sequence (P11712 whole entry, looked up): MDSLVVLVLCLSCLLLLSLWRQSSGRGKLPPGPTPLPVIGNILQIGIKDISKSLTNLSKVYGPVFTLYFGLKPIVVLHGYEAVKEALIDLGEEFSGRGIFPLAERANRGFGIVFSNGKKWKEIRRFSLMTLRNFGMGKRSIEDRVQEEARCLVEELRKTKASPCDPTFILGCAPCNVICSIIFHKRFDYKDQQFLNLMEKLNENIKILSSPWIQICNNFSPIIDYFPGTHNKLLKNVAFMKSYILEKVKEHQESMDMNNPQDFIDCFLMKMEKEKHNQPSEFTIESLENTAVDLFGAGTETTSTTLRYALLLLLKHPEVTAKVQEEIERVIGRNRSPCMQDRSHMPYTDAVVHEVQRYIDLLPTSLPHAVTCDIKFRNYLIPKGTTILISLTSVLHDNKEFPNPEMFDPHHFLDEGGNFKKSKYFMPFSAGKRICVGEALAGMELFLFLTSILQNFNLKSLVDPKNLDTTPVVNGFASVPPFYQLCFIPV
Phenylethanolamine N-methyltransferase (Homo sapiens), sequence (P11086 whole entry, looked up): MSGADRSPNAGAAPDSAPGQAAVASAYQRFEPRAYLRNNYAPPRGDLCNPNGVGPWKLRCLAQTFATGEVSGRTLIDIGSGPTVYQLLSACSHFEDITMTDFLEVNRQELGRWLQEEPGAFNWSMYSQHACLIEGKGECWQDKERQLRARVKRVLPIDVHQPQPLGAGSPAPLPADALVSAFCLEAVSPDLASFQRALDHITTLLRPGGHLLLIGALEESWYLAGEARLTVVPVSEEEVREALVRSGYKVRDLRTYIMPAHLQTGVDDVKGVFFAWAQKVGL
Nicotinamide N-methyltransferase (Homo sapiens), sequence (P40261 whole entry, looked up): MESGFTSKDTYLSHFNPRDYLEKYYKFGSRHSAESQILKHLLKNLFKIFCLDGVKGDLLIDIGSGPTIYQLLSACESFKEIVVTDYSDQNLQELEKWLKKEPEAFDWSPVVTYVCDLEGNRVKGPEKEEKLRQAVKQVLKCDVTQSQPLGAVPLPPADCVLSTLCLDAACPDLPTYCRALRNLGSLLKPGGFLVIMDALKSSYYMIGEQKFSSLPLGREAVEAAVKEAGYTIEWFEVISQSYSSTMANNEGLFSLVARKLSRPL
Catechol O-methyltransferase (Homo sapiens), sequence (P21964 whole entry, looked up): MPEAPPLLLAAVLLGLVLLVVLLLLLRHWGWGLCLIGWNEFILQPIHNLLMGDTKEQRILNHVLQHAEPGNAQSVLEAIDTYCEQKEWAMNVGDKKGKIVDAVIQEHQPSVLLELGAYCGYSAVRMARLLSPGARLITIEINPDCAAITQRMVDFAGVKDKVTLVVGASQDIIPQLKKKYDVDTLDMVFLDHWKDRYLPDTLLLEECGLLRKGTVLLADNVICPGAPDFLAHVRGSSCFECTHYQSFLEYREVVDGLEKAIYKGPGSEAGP

In the case of CO[C@H]1C[C@H](O[C@H]2CC[C@]3(CO)[C@H]4CC[C@]5(C)[C@@H](C6=CC(=O)OC6)CC[C@]5(O)[C@@H]4CC[C@]3(O)C2)O[C@H](C)[C@H]1O, the Potency [1] is reported as “inactive”, the Potency [2] is reported as 50.2 nM (active) and the Potency [3] is reported as 79.6 nM (active). The Potency [4] was “inactive”, the Potency [5] was “inactive” and the Potency (SKOV3) was 158 nM (active).
For CO[C@@H]1[C@@H](O)[C@@H](O[C@H]2CC[C@]3(C=O)C4CC[C@]5(C)[C@@H](C6=CC(=O)OC6)CC[C@]5(O)[C@@H]4CC[C@H]3C2)O[C@@H](C)[C@H]1O[C@@H]1O[C@H](CO[C@@H]2O[C@H](CO)[C@@H](O)[C@H](O)[C@H]2O)[C@@H](O)[C@H](O)[C@H]1O (stereo partly drawn), the Potency [1] was “inactive”, the Potency [2] was 2750 nM (active) and the Potency [3] was 3460 nM (active). The activity change, negative = thiol reactive [4] was 52.3% [at 11.5 µM] (inactive), the redox activity (% of DA3003) [5] was 5.87% [at 11.5 µM] (inactive) and the max response (HaCat [6]) was -22.5% (inactive). For the same molecule, the outcome (NIH3T3) was “inactive [at 9.27 µM]”.
For C[C@H]1CCC[C@H](O)CCC/C=C/c2cc(O)cc(O)c2C(=O)O1, the Potency [2] was 14500 nM (active), the Potency [3] was 14500 nM (active) and the activity [7] was -96.3%. For the same molecule, the Potency [8] was 3410 nM (active), the activity [9] was -89% and the activity [10] was -98.1%. For the same molecule, the Potency [4] was “inactive”, the Potency [5] was “inactive” and the Potency (CRL-7250) was “inactive”. For the same molecule, the outcome (NIH3T3) was “inactive” and the Potency (SKOV3) was “inactive”.
With O=C(NCCN1CCC2(CC1)C(=O)NCN2c1cccc(F)c1)c1ccc(F)c(F)c1 the Potency [2] was 23000 nM (active), the Potency [3] was 14500 nM (active) and the Potency [4] was “inactive”. For the same molecule, the Potency [5] was “inactive” and the Potency (SKOV3) was “inactive”.
With C[C@]12CC[C@H](O[C@@H]3O[C@H](CO)[C@@H](O)[C@H](O)[C@H]3O)CC1=CC[C@@H]1C2CC[C@]2(C)[C@@H](C3=CC(=O)OC3)CC[C@]12O (stereo partly drawn) the Potency [1] was “inactive”, the Potency [2] was 2420 nM (active) and the Potency [3] was 5410 nM (active). For the same molecule, the Potency [4] was “inactive”.
For CC/C=C/C=C/C1(C)OC(OC)=C(C(=O)C2C(C)C(=O)c3cc(OC)c(O)c(O)c3C2(C)O)C1=O (stereo not drawn), the Potency [1] was 6310 nM (active), the Potency [3] was 7090 nM (active) and the Potency [4] was 1300 nM (active). The Potency [5] was “inactive”.
In the case of O=C1CN=C(c2ccccc2Cl)c2cc(Br)ccc2N1, the Potency [11] is reported as 13500 nM (active), the Potency [12] is reported as 13500 nM (active) and the Potency [2] is reported as 23000 nM (active). For the same molecule, the Potency [3] was 12900 nM (active), the Potency [4] was “inactive” and the Potency [5] was “inactive”. For the same molecule, the max response (HaCat [6]) was -40.1% (inactive) and the outcome (NIH3T3) was “inactive”.
For CO/C1=C\C(C)=C\[C@@H](C)[C@@H](O)[C@@H](C)C/C(C)=C/C=C/[C@H](OC)[C@@H]([C@@H](C)[C@@H](O)[C@H](C)[C@@]2(O)C[C@@H](O)[C@H](C)[C@@H](C(C)C)O2)OC1=O, the Potency [1] was “inactive”, the Potency [2] was 48.3 nM (active) and the Potency [3] was 30.5 nM (active). The Potency [4] was “inactive” and the Potency [5] was “inactive”.
With COC1CC(OC2CCC3(C=O)C(CCC4C3CCC3(C)C(C5=CC(=O)OC5)CCC43O)C2)OC(C)C1O (stereo not drawn) the Potency [2] was 79.6 nM (active), the Potency [3] was 126 nM (active) and the Potency (HEK293) was 112 nM (active). The Potency (HaCat [6]) was 2820 nM (active), the Potency (KB-3-1) was 252 nM (active) and the Potency (SKOV3) was 199 nM (active).
In the case of C/C=C(\C)C(=O)O[C@H]1CC2C(=C1C)[C@H]1OC(=O)[C@](C)(O)[C@]1(O)[C@H](OC(=O)CCC)C[C@@]2(C)OC(C)=O (stereo partly drawn), the Potency [1] is reported as “inactive”, the Potency [2] is reported as 1000 nM (active) and the Potency [3] is reported as 709 nM (active). For the same molecule, the Potency [5] was “inactive” and the Potency (SKOV3) was “inactive”.
In the case of NC(=O)[C@@H](CC1CC1)[C@@H](CCC(F)(F)F)C(=O)N[C@H]1N=C(c2ccccc2)c2cccc(F)c2NC1=O, the Potency [11] is reported as “inactive”, the Potency [2] is reported as “inactive” and the Potency [3] is reported as “inactive”. The Potency [4] was “inactive”, the Potency [5] was “inactive” and the Z-AUC [13] was -1.08 (inactive). For the same molecule, the Z-AUC ([13]; measured here: PEO1 parental Z-AUC) was -0.643, the Z-AUC ([13]; measured here: PEO4 Z-AUC) was -1.43 and the max response (HEK293) was 0.706% (inactive). The max response (HaCat [6]) was -25% (inactive), the max response (KB-3-1) was 4.24% (inactive) and the Potency (SKOV3) was “inactive”.
For C=C1C(=O)OC2/C=C(\COO)CC/C=C(\COC(C)=O)CC(OC(=O)C(C)CC)C12 (stereo not drawn), the Potency [1] was “inactive”, the Potency [2] was 6320 nM (active) and the Potency [3] was 3550 nM (active). The Potency [4] was “inactive”, the Potency [5] was “inactive” and the outcome (HaCat [6]) was “inactive”. The outcome (HACAT [14]) was “inactive [at 17.4 µM]”.
With CCOC(=O)Nc1ccc(NCc2c(C)cc(C)cc2C)cc1N the Potency [1] was “inactive”, the Potency [11] was 2130 nM (active) and the Potency [12] was “inactive”. For the same molecule, the Potency [2] was 18300 nM (active), the Potency [3] was 9160 nM (active) and the Potency [5] was “inactive”. The Potency (SKOV3) was “inactive”.
With CC[C@@H](C)[C@H]1C(=O)O[C@H](C(C)C)C(=O)N(C)[C@@H](C(C)C)C(=O)O[C@H](C(C)C)C(=O)N(C)[C@@H](C(C)C)C(=O)O[C@H](C(C)C)C(=O)N1C the Potency [1] was “inactive”, the Potency [2] was 2160 nM (active) and the Potency [3] was 1530 nM (active). For the same molecule, the Potency [4] was “inactive”.
For COc1ccc(C23CCC(=O)C=C2N(C)CC3)cc1OC (stereo not drawn), the Potency [1] was “inactive”, the Potency [2] was “inactive” and the Potency [3] was “inactive”. The Potency [4] was “inactive”, the max response (HEK293) was -6.12% (inactive) and the max response (KB-3-1) was -13% (inactive). For the same molecule, the Potency (SKOV3) was 25100 nM (active).
